Pf growth 48h – P. falciparum growth inhibition at 48 hours (one generation) | P. falciparum luciferase growth in erythrocytes, 48 h | Potency, µM (doses to about 28.7 µM), for inactives: at the top dose activity change, negative = inhibition, most hits filed as inhibitors | actives 5.9% (n = 310,000) | AID 504832; note: potency is the fitted concentration of half-maximal effect; % is set by controls: 0 for no effect and ±100 for the full control effect
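Parasite viability was followed by luminescence of a genomically integrated firefly luciferase. Cultures held 0.1% parasitemia at 2% hematocrit (final), incubated under 5% CO2 at 37 C.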
Pf growth 96h – P. falciparum growth inhibition at 96 hour, primary screen for plastid delayed-death inhibitors; P. falciparum luciferase reporter growth, 96 h; Potency, µM (titrated, usually from 28.7 µM), for inactives: top-dose activity change, negative = inhibition, hits mostly inhibitors; actives 6.9% (n = 320,000); AID 504834; note: potency is the fitted concentration of half-maximal effect; % is set by controls: 0 for no effect and ±100 for the full control effect
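Readout is luminescence from an integrated firefly luciferase in P. falciparum. Red cells, 2% hematocrit and 0.05% parasitemia final, were cultured with compound through two parasite generations (96 hours) at 37 C, 5% CO2.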
LmPK inhibitor – blocks Leishmania mexicana pyruvate kinase activity | Q27686 | purified LmPK, Kinase-Glo ATP luminescence, 1 h | Potency, µM (series often up to 57.5 µM), inactives show at the highest dose activity change, negative = inhibition, actives largely listed as inhibitors | actives 0.37% (n = 290,000) | AID 1721; note: potency is the fitted concentration of half-maximal effect; % is set by controls: 0 for no effect and ±100 for the full control effect
Target sequence (Q27686 whole entry, looked up): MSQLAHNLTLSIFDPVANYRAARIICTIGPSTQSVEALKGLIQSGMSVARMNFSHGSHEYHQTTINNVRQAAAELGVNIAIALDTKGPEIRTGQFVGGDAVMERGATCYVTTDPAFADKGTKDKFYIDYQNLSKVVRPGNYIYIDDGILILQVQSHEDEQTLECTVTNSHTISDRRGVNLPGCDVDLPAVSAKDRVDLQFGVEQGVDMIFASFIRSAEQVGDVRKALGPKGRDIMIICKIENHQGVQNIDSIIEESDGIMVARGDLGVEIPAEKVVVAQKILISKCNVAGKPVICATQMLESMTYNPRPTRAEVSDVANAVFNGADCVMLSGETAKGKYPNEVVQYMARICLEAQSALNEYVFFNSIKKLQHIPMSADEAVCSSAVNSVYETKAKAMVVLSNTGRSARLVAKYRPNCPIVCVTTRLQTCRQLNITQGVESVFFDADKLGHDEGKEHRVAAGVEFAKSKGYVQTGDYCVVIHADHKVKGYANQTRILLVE
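Screened at intermediate enzyme activity to detect both inhibitors and activators: LmPK at 0.1 nM, with a 0.5 nM enzyme column as activation reference. PEP 0.5 mM, ADP 0.1 mM; ATP detected by luminescence after 1 h.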
Shiga inhibitor – inhibitors of Shiga toxin in Vero cells; Vero cells, Shiga toxin protein synthesis inhibition reporter; inhibition, % at 38.7 µM; actives 9.2% (n = 290,000); AID 2315; in the data active = inhibition mostly above about 28%, no sharp cut-off; inactive = mostly below about 43%; note: 0% is about no effect
Cycloheximide cs – affects cycloheximide protein synthesis inhibition readout, counter-screen; cell reporter, cycloheximide protein synthesis inhibition counterscreen; max response, %; actives 12% (n = 300,000); AID 2314; in the data active = max response mostly above about 13%, no sharp cut-off; inactive = mostly below about 14%; note: read at 38.3 µM for the half of the compounds with a filed dose; 0% is about no effect
An asterisk follows results filed as active; ? = inconclusive; · = no result given; + = active, no number; ! = a repeat was not active; [ ] = remark or other dose. Most compounds without a hit are left out; they make up all but 22% or so of the library. Unless noted, calls come from the whole dose curve; as a rule, active = well fitted inhibition curve with a large enough effect; inconclusive = small, poorly fitted or top-dose-only effect, or another doubt; inactive = no such curve, though single readings can be large or run the other way.

SMILES	Pf growth 48h	Pf growth 96h	LmPK inhibitor	Shiga inhibitor	Cycloheximide cs
COc1ccc([N+](=O)[O-])cc1NC1C2CC3CC(C2)CC1C3 (stereo not drawn)	8%	0.52µM*	1%	28	-2
CSc1ccc(/C=C(/NC(=O)c2ccccc2)C(=O)NCCN2CCOCC2)cc1	3%	-2%	-1%	7	-2
COc1ccc(C(=O)NCc2ccc3c(c2)OCO3)cc1	16%	33%[5.75 µM]	2%	13	5
CC(=O)Nc1ccc(SCCN2CCN(C)CCC2=O)cc1	·	·	·	6	9
C=CCOn1c(=O)c(-c2ccc(OC)cc2)[n+]([O-])c2ccccc21	-7%	18%	-3%	52	14*
Cn1cnnc1SCC(=O)NC1CCCN(Cc2ccccc2F)C1 (stereo not drawn)	16%	?	5%	11	-3
CCCCC(=O)N1C/C=C\C(c2ccc(OC)cc2)N(Cc2ccc(F)cc2)C(=O)[C@H]1Cc1ccccc1 (stereo partly drawn)	12µM*	10µM*	-2%	3	14
Cc1nc2cc(N=NC3=C(O)CCCC3=O)ccc2s1	15%	43%	-25%	89*	61*
Cc1ccc(C(=O)OCC(=O)NCCc2ccccc2)cc1S(=O)(=O)N1CCOCC1	10%	-7%	·	·	·
CN(C)CCCNC(=O)c1cc(C(=O)c2cccc(Cl)c2Cl)c[nH]1	-15%[0.00184 µM]	-11%	-2%	-12	-9
Cn1nccc1C(=O)Nc1ccn(C23CC4CC(CC(C4)C2)C3)n1	38%	63%	1%	68*	44*
Cc1ccc(NC(=O)C2Cc3ccccc3CN2C(=O)c2ccco2)cc1S(=O)(=O)N(C)C (stereo not drawn)	-14%	-10%	2%	79*	31*
Cc1cc(=O)oc2cc(OCC(=O)NC3CC(C)(C)NC(C)(C)C3)ccc12	13%	23%	-1%	-3	-4
CC(C)(C)c1ccc(C(=O)Nc2cccc([N+](=O)[O-])c2)cc1	-57%	?	2%	96*	86*
O=C(Nc1ccc(Cl)c(Cl)c1)C1CC1	3%	?	·	·	·
COc1cccc(OCc2cc(C(=O)N3CCCC3c3ccccn3)no2)c1 (stereo not drawn)	13%	12%	-7%	62*	70*
Cc1nc(SC(C(=O)c2ccccc2)c2ccccc2)nc2ccccc12 (stereo not drawn)	?	?	0%	-3	1
O=c1c([N+](=O)[O-])cccn1Cc1cccc(Cl)c1	-4%	37%	10%	3	-1
Clc1ccccc1Cn1c(/C=C/c2ccco2)nc2ccccc21	?	?	-6%	132*	90*
Cc1cc(N/N=C/c2ccccc2)nc(NCc2ccccc2)n1	2.3µM*	1.5µM*	-9%	14	24*
C/C(=N/NC(=O)c1cc(C)[nH]n1)c1ccncc1	47%	?	3%	49*	17*
CC12CCC(C/C1=N/O)C2(C)CBr (stereo not drawn)	-3%	16%	3%	-4	-1
CC(=O)C1C(=O)c2c(cccc2[N+](=O)[O-])C1=Nc1cccc(Cl)c1 (stereo not drawn)	1.5µM*	?	0%	16	14
COc1ccc(S[C@@H](CCN2CC[C@H](O)CCC2=O)c2ccccc2)cc1	2%	111%	·	·	·
CC(=O)c1ccc(OCc2cc(C(=O)N(C)Cc3cc(C)no3)no2)cc1	13%	16%	-7%	39*	33*
SMILES	Pf growth 48h	Pf growth 96h	LmPK inhibitor	Shiga inhibitor	Cycloheximide cs
O=C(c1cc(-c2ccc(O)cc2)on1)N1CCCC1	164%	20%	-6%	97*	37*
CN(Cc1nccs1)C(=O)C1CCC(=O)N(CCc2ccc(Cl)cc2)C1 (stereo not drawn)	0%	?	1%	22	21
c1ccc(OCCOc2ccccc2-c2nnco2)cc1	34%	5.2µM*	1%	136*	15*
O=C(/C=C/c1ccc2c(c1)OCO2)Nc1nc(-c2ccc(F)cc2F)cs1	1%	?	-1%	-18	-5
c1ccc(-c2nc3ccccn3c2NCc2ccc3c(c2)OCO3)cc1	?	92%	7%	-10	2
O=C(NCc1ccccc1)C(c1cccnc1)N(C(=O)c1csnn1)c1ccccc1 (stereo not drawn)	3%	12%	5%	-5	-3
O=C1c2cccc3c(O)ccc(c23)C(=O)N1c1ccc(Cl)cc1	·	14%	-1%	+	105*
CCn1c(SCC(=O)Nc2nncs2)nnc1C(C)NC(=O)c1ccccc1Br (stereo not drawn)	-9%	-7%	-2%	12	-1
Cc1cc(C)cc(N(CC(=O)NCc2ccco2)C(=O)CCC(=O)Nc2ccccn2)c1	?	50%	0%	8	12
C/C(=N\Nc1nc(C)c(C)s1)c1ccc([N+](=O)[O-])cc1	?	?	-4%	19	-5
CCN1CCCC1CNC(=O)c1cc(COc2ccc(C)c(C)c2)on1 (stereo not drawn)	-25%	13µM*	-3%	53*	32*
CN1C2=C(C#N)C(c3ccccc3)(C(F)(F)F)NC(=O)N2c2ccccc21 (stereo not drawn)	·	7.4µM*	1%	-16	0
CCOc1ccc(OCCNC(=O)c2cc(C3CC3)nc3c2cnn3C(C)C)cc1	10µM*	?	·	·	·
COc1ccccc1-c1nnc(SC)n1C	16%	32%	-1%	-6	-4
CN(C)c1ccc(/C=C2\CCCCC2=O)cc1	231%	322%	-16%	28	14*
Cc1ccc(Oc2ncccc2C(=O)NCC(=O)O)cc1	37%	1%	4%	-4	-4
N#CCCN(C(=O)COC(=O)CCN=C1NS(=O)(=O)c2ccccc21)c1ccc(F)cc1	-5%	10%	·	·	·
CCOCCCN1C(=O)CN(C2CCCCC2)C(=O)C1c1ccc(OC)c(OC)c1 (stereo not drawn)	-4%	0%	-5%	-11	0
CCN(C(=O)C1CCCN1S(=O)(=O)c1ccc2c(c1)n(C)c(=O)c(=O)n2C)c1ccccc1 (stereo not drawn)	9%	?	-1%	-1	-4
CCOC(=O)c1sc(NC(=S)NC(=O)C2CCCC2)cc1C	?	9.3µM*	1%	10*	11
CCc1ccc(CNC(=O)Cc2ccc(NC(=O)C3=C(C)OCCS3)cc2)cc1	126%	12µM*	-2%	57*	36*
O=C(c1ccccc1F)N1CCN(C(=O)C2CC2)CC1	12%	?	-10%	-8	16
CCOCCCNC(=O)c1c[nH]c2ccc(OCC)cc2c1=O	2.3µM*	-2%	3%	21	-1
Cc1c2c(n3c(nc4ccccc43)c1C#N)N(CCCN(C)C)CC2	-16%	1%	0%	-4	3
